# Measurements as given in paper PMC4336329 (PLoS ONE, 2015).
# In all, about 310,000 compounds went through this assay and about 14,000 (4.5%) showed an effect of 50% or more. Effects have a minus sign here. This excerpt belongs to a sample that is enriched for strong results.
# Molecular target: human ether-à-go-go-related gene (hERG) potassium channel (human, UniProt Q12809)
# Assay: primary screen, population patch clamp on CHO cells stably expressing hERG; higher = less effect of the substance
# 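Note: peak tail current of the secondary pulse compared with the same well before compound.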
# Chain of human ether-à-go-go-related gene (hERG) potassium channel (Q12809 whole entry, looked up): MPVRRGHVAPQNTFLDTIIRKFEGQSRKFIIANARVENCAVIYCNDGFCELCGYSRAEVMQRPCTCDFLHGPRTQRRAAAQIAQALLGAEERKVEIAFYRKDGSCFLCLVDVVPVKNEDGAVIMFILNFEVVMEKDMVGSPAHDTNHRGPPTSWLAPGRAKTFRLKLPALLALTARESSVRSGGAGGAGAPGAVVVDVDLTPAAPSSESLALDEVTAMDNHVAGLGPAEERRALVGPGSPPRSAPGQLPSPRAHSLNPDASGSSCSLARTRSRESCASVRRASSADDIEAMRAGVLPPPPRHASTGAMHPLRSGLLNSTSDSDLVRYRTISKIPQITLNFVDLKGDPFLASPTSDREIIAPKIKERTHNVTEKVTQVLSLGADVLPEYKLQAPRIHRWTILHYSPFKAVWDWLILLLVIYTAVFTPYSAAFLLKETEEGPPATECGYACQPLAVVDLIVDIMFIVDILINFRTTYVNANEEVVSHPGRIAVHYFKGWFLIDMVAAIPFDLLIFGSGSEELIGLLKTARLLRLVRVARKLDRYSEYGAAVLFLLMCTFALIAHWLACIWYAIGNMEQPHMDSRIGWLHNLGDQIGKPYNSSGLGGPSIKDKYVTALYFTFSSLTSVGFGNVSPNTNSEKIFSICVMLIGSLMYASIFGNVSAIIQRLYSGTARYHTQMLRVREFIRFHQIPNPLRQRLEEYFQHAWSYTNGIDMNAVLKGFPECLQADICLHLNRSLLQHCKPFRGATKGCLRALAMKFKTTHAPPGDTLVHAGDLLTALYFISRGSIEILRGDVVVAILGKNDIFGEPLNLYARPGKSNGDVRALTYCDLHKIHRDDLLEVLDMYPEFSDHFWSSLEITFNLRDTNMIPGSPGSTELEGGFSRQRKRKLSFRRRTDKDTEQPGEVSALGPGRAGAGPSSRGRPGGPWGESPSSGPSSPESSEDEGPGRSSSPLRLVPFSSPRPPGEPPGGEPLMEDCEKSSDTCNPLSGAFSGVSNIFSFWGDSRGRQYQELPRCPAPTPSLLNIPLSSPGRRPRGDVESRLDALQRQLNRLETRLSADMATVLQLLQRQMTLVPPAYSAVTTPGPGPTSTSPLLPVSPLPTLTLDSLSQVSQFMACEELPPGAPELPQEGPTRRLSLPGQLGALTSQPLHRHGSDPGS
row,Structure (SMILES),"hERG current change (%, negative = inhibition) at 10uM [%]"
1,Oc1c(C(c2cccs2)N2CCN(c3ccccc3)CC2)ccc2cccnc12 (centres unmarked),7.17
2,CC1(C)CC(=O)C=C(Nc2ccc3c(c2)CCC3)C1,-2.73
3,O=C(NCCCN1CCCC1=O)NC1CCCCC1,10.9
4,COc1ccc(/C=N/NC(=O)C(C)N(c2ccc(OC)cc2)S(C)(=O)=O)cc1 (centres unmarked),-8.54
5,O=C(Cn1cc(C(F)(F)F)ccc1=O)NCc1ccc(F)cc1,15.6
6,CCC(=O)Nc1cc(-c2nnc(OC)c3ccccc23)ccc1N1CCOCC1,-5.46
7,O=C(Nc1ccc(Oc2ccccc2)nc1)C1CCN(Cc2ccccc2)CC1,-54.9
8,O=c1c2ccccc2nc2n1CCC2,13.6
9,O=C(Nc1cccc(-c2nc3ccccc3s2)c1)c1cccs1,-53.1
10,CCN(c1ccccc1)S(=O)(=O)c1ccc(N2CCN(c3ccccc3O)CC2)nc1,-0.538
11,CCN1C(=O)/C(=C/C=C2\C=CN(CC)c3ccccc32)SC1=S,-4.57
12,CCn1nnc(NC(=O)C(C)(c2ccccc2)c2ccccc2)n1,-10.4
13,CCCCN(C)C(=O)C1CCN(Cc2cccc(OCc3ccccc3)c2)CC1.O=C(O)C(=O)O,-67.7
14,CN(CCCC(=O)Nc1ccncc1)S(=O)(=O)c1ccc(Cl)cc1,-53.8
15,CCOc1ccc(NC(=S)NN2C(C)CCCC2C)cc1 (centres unmarked),6.62
16,Cc1c(Cl)cccc1NC(=O)CNC(=O)c1ccc(F)cc1,27.4
17,CCN(CC(=O)NCc1ccc(F)cc1)C(=O)c1cc2ccccc2o1,-55.9
18,O=C(NCCCc1ccccc1)C(=O)NCC1OCCN1S(=O)(=O)c1cc(F)ccc1F (centres unmarked),-15
19,CC(=O)N(Cc1cccnc1)Cc1cc2ccccc2[nH]c1=O,3.63
20,Cc1ccc(C(=O)N/C(=C/c2cccs2)C(=O)NCCCn2ccnc2)cc1,-71.9
21,COc1ccc(CCN2CC(C(=O)NCCc3ccc(C(F)(F)F)cc3)CCC2=O)cc1 (centres unmarked),-46.8
22,Cc1[nH]c2ccccc2c1C(=O)CSc1nc2ccccc2c(=O)n1CCCN1CCOCC1,-5.57

row,Structure (SMILES),"hERG current change (%, negative = inhibition) at 10uM [%]"
1,CCOc1ccc(COC(=O)C2CC(=O)N(CCc3ccccc3)C2)cc1OC (centres unmarked),-21.6
2,O=C(/C=C/c1ccc(O)c(O)c1)NC(=O)c1ccccc1O,6.74
3,C/C(=N\NC(=O)c1cccc(F)c1)c1cccc(NC(=O)c2ccc(F)cc2)c1,13
4,COCCNC(=O)c1onc(CSc2nc3ccccc3[nH]2)c1C(=O)NCCOC,-14.3
5,CCOc1ccc(OCC)c(NC(=O)C2CCCN2S(=O)(=O)c2cccc3cccnc23)c1 (centres unmarked),-4.43
6,CCOC(=O)c1cc2c(=O)n3ccccc3nc2n(CC2CCCO2)c1=NC(C)=O (centres unmarked),-1.13
7,OC(CN1CCCCC1)Cn1c2ccccc2c2ccccc21 (centres unmarked),3.16
8,COc1ccccc1-c1nn(-c2ccccc2)cc1C(=O)N1CCN(C(=O)c2ccco2)CC1,-36
9,CN1CCN(c2ccccc2NC(=O)c2ccc(-c3ccccc3[N+](=O)[O-])o2)CC1,-67.9
10,CCCC(=O)N1CCN(c2nnc(-c3ccccc3)c3ccccc23)CC1,-45.4
11,O=[N+]([O-])c1ccccc1CNCCCCO,-3.05
12,CN(Cc1ccccc1)C(=O)COC(=O)c1cc(S(=O)(=O)N(C)C)ccc1N1CCCC1,1.93
13,CCOC(=O)CCCCCNC(=O)c1c(O)[nH]c(=O)[nH]c1=O,17.7
14,CCOc1ccc(/C=N/NC(=O)c2c(C)n(C)c3ccc(OC)cc23)cc1,-5.78
15,O=C(Nc1nccs1)c1cc(Cl)ccc1[N+](=O)[O-],-9.55
16,O=C(CSCC(=O)N1CCOCC1)Nc1ccccc1,-0.115
17,CCOC(=O)c1ccccc1NC(=O)COC(=O)C1CC(=O)N(CCc2ccccc2)C1 (centres unmarked),-75.6
18,COc1ccc(/C=C(\NC(=O)c2cccs2)C(=O)Nc2cccc3ccccc23)cc1OC,-7.06
19,COc1cc(C2c3c(-c4ccccc4)n[nH]c3C(=O)N2c2ccc(C(=O)O)cc2)ccc1O (centres unmarked),8.38
20,O=C(COc1ccccc1Cl)Nc1cccc(S(=O)(=O)NC2=NCCCCC2)c1,-5.14
21,S=C(Nc1ccccc1)N1CCOCC1,11.5
22,Cc1c(Cl)c(C(=O)Nc2nc3ccccc3n2CCN2CCCCC2)nn1C,-68.1

row,Structure (SMILES),"hERG current change (%, negative = inhibition) at 10uM [%]"
1,CC(=O)c1ccc(C(=O)NC2CC(C)(C)Cc3c2cnn3-c2ccccc2)cc1 (centres unmarked),-21.8
2,CC(C)CN(CC(C)C)C(=O)c1cc2c(=O)n3ccccc3nc2s1,7.12
3,CNC(=O)c1ccccc1Nc1ccc(SC(F)F)cc1,-1.62
4,CC1=C(C(=O)OC(C)C)C2(O)C(=O)c3ccccc3C2(O)N1 (centres unmarked),12
5,Cc1ccc(C)c(S(=O)(=O)N2CCN(c3nc(-c4cccnc4)nc4ccccc34)CC2)c1,1.45
6,O=C(c1ccco1)N1CCN(C2CC(=O)N(c3ccc4c(c3)OCO4)C2=O)CC1 (centres unmarked),-16.8
7,Cl.O=C(CCN1Cc2ccccc2C1)c1ccc2c(c1)OCCO2,-8.74
8,COc1ccc(N2C(=O)CCC2=O)c(OC)c1,20.7
9,COC(=O)C(c1cc(OC)c(O)c(OC)c1)(N1CCNC(C)C1)C(F)(F)F (centres unmarked),-9.77
10,CCN(c1ccccc1)S(=O)(=O)c1ccc(C(=O)N(CCCN(C)C)c2nc3c(C)cccc3s2)cc1.Cl,-34.7
11,NCC(c1ccccc1Cl)c1c[nH]c2ccccc12 (centres unmarked),12.8
12,O=C(COC(=O)C1CCN(C(=O)c2ccc(Cl)cc2)CC1)c1ccco1,-26.2
13,CCc1ccc(OCC(=O)NNC(=O)c2cc(S(=O)(=O)N(C)C)ccc2N2CCCC2)cc1,-23.4
14,O=C(OCC(=O)N1CCc2ccccc2C1)c1ccc(N2CCOCC2)c([N+](=O)[O-])c1,-51
15,CCc1cc(C(c2ccccc2OC)N2CCOCC2)c(NC(=O)c2ccccc2)s1 (centres unmarked),21.3
16,CC1(C)Cc2c(sc3c2C(=O)N(c2ccccc2)C2=NCCN23)CS1.Cl,-5.58
17,CCC(=O)N1CCCC(C(=O)c2ccc(-c3ccccc3)cc2)C1 (centres unmarked),-19
18,O=C(CSc1nc2ccccc2[nH]1)N1CCCCC1,-2
19,COc1ccc(CNC(=O)c2cc(-c3ccc(OC)c(OC)c3)on2)cc1,6.84
20,Cc1cc(C(=O)N/N=C/c2ccc(OC(=O)c3ccccc3Br)cc2)n[nH]1,3.23
21,O=C(CN1CCOCC1)Nc1ncc(Cc2cccc3ccccc23)s1,-23.3
22,COc1cccc(CNC(=O)COC(=O)c2cc([N+](=O)[O-])ccc2N2CCCC2)c1,-56.9

row,Structure (SMILES),"hERG current change (%, negative = inhibition) at 10uM [%]"
1,Cc1c(CCOC(=O)C23CC4CC(CC(C)(C4)C2)C3)sc[n+]1Cc1ccccc1.[Cl-],-34.5
2,CCOc1cc(NCCN2CCOCC2)c([N+](=O)[O-])cc1OCC,-7.79
3,CN(C)c1cc(-c2ccc(C#N)cc2)oc(=O)c1Cl,-50.1
4,Cc1cc(C)cc(-n2cnc3cc(C(=O)O)ccc32)c1,2.82
5,CC(=O)N(CCc1cccc(C)c1)Cc1cc2ccc(C)cc2[nH]c1=O,-19.7
6,COc1ccccc1N1CCN(C(=O)CCc2nnc3ccc(N4CCC(C)CC4)nn23)CC1,-33.5
7,CCO[C@H]1OC(C(=O)N2CCOCC2)=C[C@@H](C2CC2)[C@@H]1CCCO,19.9
8,Cc1c(NP(=O)(c2ccc(Br)cc2)c2ccc(Br)cc2)c(=O)n(-c2ccccc2)n1C,-65.7
9,CCOC(=O)Nc1cccc(NC(=O)c2cc(OC)cc(OC)c2)c1,-53.7
10,CC(=O)Nc1nc(COc2ccccc2)cs1,-4.04
11,O=C(Nc1ccc(C(=O)N2CCCC2)cc1)c1ccc2c(c1)OCO2,-0.403
12,COc1ccc(C(CNC(=O)c2ccco2)N2CCCC2)cc1 (centres unmarked),-7.05
13,CCc1nc(NCCCN2CCOCC2)c2oc3ccccc3c2n1,-26.6
14,CC(=O)c1nc(N2C(=O)CC(Cc3cccc(C)c3)C2=O)sc1C (centres unmarked),-16.3
15,C=CCn1c(C2CC(=O)N(c3ccc(C)cc3)C2)nc2ccccc21 (centres unmarked),-58.4
16,COc1cccc(C2c3c(oc4ccc(F)cc4c3=O)C(=O)N2CCN2CCOCC2)c1OC (centres unmarked),4.45
17,COc1ccccc1COCC(O)CNCCc1ccc(C(F)(F)F)cc1.O=C(O)C(=O)O (centres unmarked),-56.5
18,O=C(NCCCN1CCOCC1)c1ccccc1N1C(=O)[C@@H]2Cc3c([nH]c4ccccc34)C(c3ccc(F)cc3)N2C1=O (some centres unmarked),-68
19,CC1Cc2ccccc2N1C(=O)CSc1nnc2n1C(C)(C)Cc1ccccc1-2 (centres unmarked),-3.06
20,CC(C)NC(=O)CSc1nnc(-c2ccc(C(C)(C)C)cc2)n1C,-7.38
